From the OligoGym collection

Each sequence was assayed against SRC (assay: pooled miR-30 sensor sort-seq; sequence = guide strand). Conditions: shRNA.
Note: reference of the scale not given here.

Sequence	sensor-assay potency score (higher = more potent)
TGAAGGACAGGTCTGTCTCCGT	-0.405
TCGTGGTCTCACTTTCTCGCAC	-0.731
TCATTGTCTTCAATGAGCCGAG	-0.463
TCCGACTTGATGGTGAAGCGGC	-0.784
TAGACTCATAGTCATAGAGGGC	-1.02
TGTCTGTCCTGTGCTGAGCGAG	-1.15
TTTCGTGGTCTCACTTTCTCGC	0.127

Each sequence was assayed against SREBF2 in the same assay as above. Conditions: shRNA.

Sequence	sensor-assay potency score (higher = more potent)
TTAGCTTCGTCTTCAAAGCCTG	-0.243
TCGAATGACAGGACACTGCGGC	-0.313
TCATGCAGGAACACCTTGCGGT	0.123
TTAACAATCATCTGCTGGCAGT	-1.13
ATTACTGACAAATTGCAGCATC	-0.795
TTTGATGTAATCAATGGCCTTC	0.209
TTGATTACTGACAAATTGCAGC	-0.488
TAGCTTCGTCTTCAAAGCCTGC	-1.4
TAAAATGAGAGCGCACAGCTGC	-0.945
TTTATGATTGACCTGCTGCAAG	-1.02
TTCACAGCTCTCTTCTTCCTGG	0.117

Each sequence was assayed against SRPK1 in the same assay as above. Conditions: shRNA.

Sequence	sensor-assay potency score (higher = more potent)
TAGCATTATGTAGATCCTCTTT	-0.224
TTTGATGATCCACTTGAGCAGA	-0.465
TAGTTGAACAACCATTTCTCTA	-1.08
TAACTTTCGGATCACATGGTAT	-1.15
TATGTGTTCCATTAACTCCTGA	-0.508
ATCTAGTAGTTGAACAACCATT	-1.39
TTCCATAAGCGTTTGATCCTGG	0.385
TTATAGGTGTACAAGAGTCTGT	-0.536
TACAATAATCATTAGGATCTTC	-0.347
TTTAAAGTCATCTAGTAGTTGA	-0.439
TTCGCTTCTCTAGTAATTCTGC	0.131
TATTCTTTGACATTTTGTCAGC	-0.83

Each sequence was assayed against SRSF11 in the same assay as above. Conditions: shRNA.

Sequence	sensor-assay potency score (higher = more potent)
TTGATCTTGAATGCCTTCTTTT	-0.673
TTGCACTTCTAGAACGTCTGGC	0.928
TACATCTTTATCACTCTCTGAT	0.584
TTCCTCTTCATCATAATCCCGT	0.0321
TCTTCTTGCTTGTTGATCGTTC	0.0447
TATCTGGTTCTATAGCAGCAGA	-1.33
TAAGCTTCAGCAACTGATCTGC	0.509
TTCTTTACTAGAGGTATCCGAT	-0.524
TAGAACGTGATCTTGATCTTGA	0.589
TTTGTCTTTATCTTTCTTCTTC	0.407
